Values joined by “and” are separate entries in the source; they are usually repeats but may differ in a detail not shown here. Identical values can stand only once. Results filed as inconclusive are left out. Entries that show only a call come without a potency. Active and inactive are the calls of the source. Unless noted, the call rests on the fitted dose curve.
Experiments:
[1] = target: Ubiquitin carboxyl-terminal hydrolase 1 (Homo sapiens) (UniProt O94782); assay: Inhibitors of USP1/UAF1: Pilot qHTS (AID 504865; active means well fitted inhibition curve with a large enough effect;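 further: rhodamine fluorescence freed from ubiquitin-rhodamine substrate followed over time; top concentration of the series differs between compounds; nearly all actives have a fitted effect of over 35% in size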)
Ubiquitin carboxyl-terminal hydrolase 1 (Homo sapiens), sequence (O94782 whole entry, looked up): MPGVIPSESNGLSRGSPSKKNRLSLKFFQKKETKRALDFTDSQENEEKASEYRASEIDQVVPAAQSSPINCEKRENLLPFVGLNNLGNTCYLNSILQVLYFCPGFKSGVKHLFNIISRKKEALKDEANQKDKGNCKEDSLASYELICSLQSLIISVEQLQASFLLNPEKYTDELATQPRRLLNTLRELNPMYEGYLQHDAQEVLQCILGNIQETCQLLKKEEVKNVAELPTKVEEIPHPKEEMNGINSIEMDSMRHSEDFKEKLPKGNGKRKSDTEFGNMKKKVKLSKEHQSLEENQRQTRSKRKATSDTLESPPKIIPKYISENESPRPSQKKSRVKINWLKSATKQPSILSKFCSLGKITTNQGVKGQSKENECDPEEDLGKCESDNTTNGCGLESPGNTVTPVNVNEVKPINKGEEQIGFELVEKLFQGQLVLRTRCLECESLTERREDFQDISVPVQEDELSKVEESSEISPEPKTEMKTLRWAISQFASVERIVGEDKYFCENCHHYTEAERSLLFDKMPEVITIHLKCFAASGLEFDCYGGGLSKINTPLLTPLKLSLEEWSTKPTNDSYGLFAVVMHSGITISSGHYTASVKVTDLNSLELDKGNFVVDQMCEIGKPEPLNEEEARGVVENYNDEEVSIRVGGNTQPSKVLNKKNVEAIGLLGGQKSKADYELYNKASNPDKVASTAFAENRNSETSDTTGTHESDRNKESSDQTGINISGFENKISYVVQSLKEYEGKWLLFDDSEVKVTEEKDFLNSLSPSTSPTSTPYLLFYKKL
In short: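 1nM USP1/UAF1 + cpd, 15 min RT; start w/ Ub-Rho 150nM final; kinetic FL 480/540 nm, 6 reads q60 s. Buffer 50mM HEPES pH 7.8, 0.5mM EDTA, 1mM TCEP, 0.01% Tween-20, 0.1 mg/ml BSA.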

[2] = target: Estrogen receptor (Homo sapiens) (UniProt P03372); assay: qHTS assay for small molecule antagonists of estrogen receptor alpha signaling (AID 588513; active means well fitted curve in the direction sought with a large enough effect in the signal ratio, with a control signal flat, not every such curve was filed as active; the % refers to the signal ratio)
Estrogen receptor (Homo sapiens), sequence (P03372 whole entry, looked up): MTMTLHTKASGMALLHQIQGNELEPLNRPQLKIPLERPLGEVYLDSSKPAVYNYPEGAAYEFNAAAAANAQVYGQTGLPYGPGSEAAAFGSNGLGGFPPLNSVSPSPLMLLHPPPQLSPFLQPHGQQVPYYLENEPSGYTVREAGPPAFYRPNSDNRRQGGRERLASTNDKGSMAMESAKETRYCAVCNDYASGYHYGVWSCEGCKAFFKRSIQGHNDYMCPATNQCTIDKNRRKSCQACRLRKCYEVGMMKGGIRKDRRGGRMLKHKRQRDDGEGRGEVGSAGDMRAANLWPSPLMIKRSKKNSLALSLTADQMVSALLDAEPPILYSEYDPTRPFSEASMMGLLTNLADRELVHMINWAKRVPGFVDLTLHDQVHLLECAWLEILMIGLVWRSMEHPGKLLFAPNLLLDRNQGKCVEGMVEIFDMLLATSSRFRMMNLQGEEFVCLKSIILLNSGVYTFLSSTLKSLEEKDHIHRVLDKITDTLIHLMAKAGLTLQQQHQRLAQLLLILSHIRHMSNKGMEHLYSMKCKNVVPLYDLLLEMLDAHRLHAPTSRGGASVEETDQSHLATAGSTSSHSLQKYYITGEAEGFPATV
In short: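 Beta-lactamase reporter, antagonist mode, HEK 293 GripTite cells; 0.5nM E2 stimulus, 18 h, 37 C; CCF4 dye 2 h RT; fluorescence. IC50 and efficacy from Hill fits, normalized to E2 and DMSO.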

[3] = target: Estrogen receptor (Homo sapiens) (UniProt P03372); assay: qHTS assay for small molecule agonists of estrogen receptor alpha signaling (AID 588514); further: nearly all actives have a fitted effect of over 70% in size
In short: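 Cells were plated at 5000/well, incubated 4 hrs at 37 C, dosed with compound titration series, incubated 18 hrs at 37 C, loaded with CCF4 dye for 2 hrs at RT, then fluorescence was read.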

[4] = target: Bile acid receptor (Homo sapiens) (UniProt Q96RI1); assay: qHTS assay for small molecule antagonists of farnesoid X receptor signaling (AID 588526)
Bile acid receptor (Homo sapiens), sequence (Q96RI1 whole entry, looked up): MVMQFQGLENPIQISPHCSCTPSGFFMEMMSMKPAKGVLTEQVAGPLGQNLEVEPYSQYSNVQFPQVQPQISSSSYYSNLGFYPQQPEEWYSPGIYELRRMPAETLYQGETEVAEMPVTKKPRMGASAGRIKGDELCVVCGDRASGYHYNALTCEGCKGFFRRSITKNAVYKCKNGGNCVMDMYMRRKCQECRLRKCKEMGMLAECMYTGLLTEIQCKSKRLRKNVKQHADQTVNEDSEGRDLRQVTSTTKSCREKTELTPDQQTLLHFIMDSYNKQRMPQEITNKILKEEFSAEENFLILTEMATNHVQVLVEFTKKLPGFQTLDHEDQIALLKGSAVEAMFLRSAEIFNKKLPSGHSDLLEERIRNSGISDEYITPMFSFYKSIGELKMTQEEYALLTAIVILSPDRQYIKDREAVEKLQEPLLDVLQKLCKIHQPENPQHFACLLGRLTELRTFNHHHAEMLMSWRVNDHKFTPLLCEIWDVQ
In short: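 Antagonist mode: titrated compounds tested against chenodeoxycholic acid stimulation (normalized to 50 uM CDCA and DMSO) in GeneBLAzer HEK293T cells for 16 h. Beta-lactamase read by CCF4 fluorescence; IC50 from Hill fits.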

[5] = qHTS assay for small molecule antagonists of peroxisome proliferator-activated receptor delta signaling (AID 588535; active means well fitted inhibition curve with a large enough effect in the signal ratio, with a control signal flat, not every such curve was filed as active; the % refers to the signal ratio;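 on max response: cells co-treated with a PPAR-delta agonist as stimulator during compound exposure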); settings: HEK293T PPARd-UAS-bla, beta-lactamase FRET ratio, 18 h; 460 nm channel
In short: (§1)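 Antagonist-mode beta-lactamase reporter (GeneBLAzer PPAR-delta-UAS-bla) in HEK293T cells, 2% charcoal/dextran FBS, 4000 cells/well. Compound titrations, 18 h at 37 C; CCF4 ratio read, IC50 and efficacy from Hill fits.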

[6] = target: Peroxisome proliferator-activated receptor delta (Homo sapiens) (UniProt Q03181); assay: as above
Peroxisome proliferator-activated receptor delta (Homo sapiens), sequence (Q03181 whole entry, looked up): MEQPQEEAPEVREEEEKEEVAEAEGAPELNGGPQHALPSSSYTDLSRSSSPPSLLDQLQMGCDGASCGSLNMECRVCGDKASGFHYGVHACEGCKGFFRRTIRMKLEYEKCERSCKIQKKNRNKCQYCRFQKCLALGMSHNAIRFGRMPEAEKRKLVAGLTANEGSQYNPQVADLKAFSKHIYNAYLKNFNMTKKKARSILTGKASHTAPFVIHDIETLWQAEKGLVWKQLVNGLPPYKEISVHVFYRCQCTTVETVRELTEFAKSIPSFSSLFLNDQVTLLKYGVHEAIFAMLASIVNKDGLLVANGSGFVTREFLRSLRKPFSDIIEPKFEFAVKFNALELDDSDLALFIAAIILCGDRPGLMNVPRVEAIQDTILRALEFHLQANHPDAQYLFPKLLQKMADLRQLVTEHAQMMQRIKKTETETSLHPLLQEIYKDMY
In short: as §1

[7] = target: Peroxisome proliferator-activated receptor gamma (Homo sapiens) (UniProt P37231); assay: qHTS assay for small molecule agonists of peroxisome proliferator-activated receptor gamma signaling (AID 588536; active means well fitted curve in the direction sought with a large enough effect in the signal ratio, with a control signal flat, not every such curve was filed as active; the % refers to the signal ratio)
Peroxisome proliferator-activated receptor gamma (Homo sapiens), sequence (P37231 whole entry, looked up): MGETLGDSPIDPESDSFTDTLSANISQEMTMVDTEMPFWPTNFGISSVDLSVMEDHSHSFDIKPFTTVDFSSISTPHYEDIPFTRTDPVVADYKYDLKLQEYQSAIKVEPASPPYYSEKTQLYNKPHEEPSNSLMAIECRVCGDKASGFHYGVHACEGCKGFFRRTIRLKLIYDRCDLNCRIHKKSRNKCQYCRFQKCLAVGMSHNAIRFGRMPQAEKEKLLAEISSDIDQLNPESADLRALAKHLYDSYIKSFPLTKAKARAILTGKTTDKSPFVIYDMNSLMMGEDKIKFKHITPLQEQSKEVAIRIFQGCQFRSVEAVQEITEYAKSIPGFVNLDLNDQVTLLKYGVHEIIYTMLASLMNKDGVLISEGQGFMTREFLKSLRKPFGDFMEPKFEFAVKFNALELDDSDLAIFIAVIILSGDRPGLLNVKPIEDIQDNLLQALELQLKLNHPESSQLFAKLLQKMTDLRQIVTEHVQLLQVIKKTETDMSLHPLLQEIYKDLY
In short: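 PPAR-gamma-UAS-bla HEK293 cells in medium with 1% charcoal/dextran-treated FBS were exposed to compounds for 16 h at 37 C. Beta-lactamase activity was read with CCF4 substrate (405 nm excitation, 460/530 nm emission).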

[8] = target: Peroxisome proliferator-activated receptor gamma (Homo sapiens) (UniProt P37231); assay: qHTS assay for small molecule antagonists of peroxisome proliferator-activated receptor gamma signaling (AID 588537; active means well fitted inhibition curve with a large enough effect in the signal ratio, with a control signal flat, not every such curve was filed as active; the % refers to the signal ratio;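 further: reporter cells co-stimulated with 50 nM rosiglitazone agonist during compound treatment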)
In short: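 PPARγ-UAS-bla HEK293 cells (3000/well) in 1% charcoal/dextran-stripped FBS are treated with compound, then stimulated with 50 nM rosiglitazone for 16 h at 37 °C. Read-out is CCF4 β-lactamase fluorescence after 2 h at RT. IC50 comes from Hill fits normalised to rosiglitazone and DMSO.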

[9] = qHTS assay for small molecule agonists of retinoid X receptor alpha signaling (AID 588544); settings: HEK293T RXRa-UAS-bla, beta-lactamase reporter, 18 h; 530 nm emission
[10] = target: Retinoic acid receptor RXR-alpha (Homo sapiens) (UniProt P19793); assay: as above
Retinoic acid receptor RXR-alpha (Homo sapiens), sequence (P19793 whole entry, looked up): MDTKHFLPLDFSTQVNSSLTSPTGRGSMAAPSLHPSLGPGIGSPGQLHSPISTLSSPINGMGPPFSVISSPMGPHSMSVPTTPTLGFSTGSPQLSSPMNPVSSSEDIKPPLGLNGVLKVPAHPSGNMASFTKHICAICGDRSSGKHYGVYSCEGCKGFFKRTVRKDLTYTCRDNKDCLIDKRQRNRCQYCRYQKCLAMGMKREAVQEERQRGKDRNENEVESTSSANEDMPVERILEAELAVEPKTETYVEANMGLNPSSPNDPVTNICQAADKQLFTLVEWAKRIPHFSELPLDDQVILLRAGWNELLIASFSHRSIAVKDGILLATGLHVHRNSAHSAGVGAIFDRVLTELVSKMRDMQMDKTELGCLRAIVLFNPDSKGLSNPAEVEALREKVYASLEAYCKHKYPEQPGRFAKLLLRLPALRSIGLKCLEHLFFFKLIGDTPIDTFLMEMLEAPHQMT

[11] = target: Thyroid hormone receptor beta (Homo sapiens) (UniProt P10828); assay: qHTS assay for small molecule agonists of thyroid hormone receptor beta signaling (AID 588545)
Thyroid hormone receptor beta (Homo sapiens), sequence (P10828 whole entry, looked up): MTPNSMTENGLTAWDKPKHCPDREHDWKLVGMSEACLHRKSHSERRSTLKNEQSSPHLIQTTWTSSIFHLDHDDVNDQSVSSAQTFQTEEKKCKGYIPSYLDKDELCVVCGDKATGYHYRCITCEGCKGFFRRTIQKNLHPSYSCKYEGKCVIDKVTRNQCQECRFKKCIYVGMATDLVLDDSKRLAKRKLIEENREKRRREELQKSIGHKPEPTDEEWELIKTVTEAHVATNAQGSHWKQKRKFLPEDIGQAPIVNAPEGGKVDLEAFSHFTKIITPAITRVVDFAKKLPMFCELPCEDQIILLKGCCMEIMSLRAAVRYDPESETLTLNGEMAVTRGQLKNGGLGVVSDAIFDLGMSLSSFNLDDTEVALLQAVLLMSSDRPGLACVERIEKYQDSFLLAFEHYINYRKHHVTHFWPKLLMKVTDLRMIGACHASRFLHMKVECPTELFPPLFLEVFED
In short: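 TR-UAS-bla GripTite HEK 293 cells (2500/well, medium with 2% charcoal/dextran FBS) were treated in agonist mode for 18 h at 37 C, titrated. Beta-lactamase was read by CCF4 ratio after 2 h; normalized to 10 nM T3 (100%) and DMSO, Hill-fitted for EC50 and efficacy.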

[12] = qHTS assay for small molecule antagonists of retinoid X receptor alpha signaling (AID 588546; active means well fitted inhibition curve with a large enough effect in the signal ratio, with a control signal flat, not every such curve was filed as active; the % refers to the signal ratio;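 further: cells stimulated with 9-cis-retinoic acid as agonist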); settings: HEK293T RXRa-UAS-bla, beta-lactamase ratio, antagonist mode; measured here: W530 green channel, cytotoxicity proxy
In short: (§2)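 Beta-lactamase reporter inhibition, read as CCF4 fluorescence ratio (ex 405, em 460/530 nm) after 2 h at RT. HEK293T UAS-bla cells, 2500/well, were stimulated with 9-cis-RA at 500 or 100 nM final alongside test compound for 18 h at 37 C.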

[13] = target: Retinoic acid receptor RXR-alpha (Homo sapiens) (UniProt P19793); assay: as above; settings: HEK293T RXRa-UAS-bla, beta-lactamase ratio, antagonist mode
In short: as §2

[14] = target: Glucocorticoid receptor (Homo sapiens) (UniProt P04150); assay: qHTS assay for small molecule agonists of glucocorticoid receptor signaling (AID 588532; active means well fitted curve in the direction sought with a large enough effect in the signal ratio, with a control signal flat; the % refers to the signal ratio); settings: HeLa MMTV-bla, beta-lactamase ratio, agonist, 18 h; stronger effect = higher value; percent of dexamethasone control, DMSO zero
Glucocorticoid receptor (Homo sapiens), sequence (P04150 whole entry, looked up): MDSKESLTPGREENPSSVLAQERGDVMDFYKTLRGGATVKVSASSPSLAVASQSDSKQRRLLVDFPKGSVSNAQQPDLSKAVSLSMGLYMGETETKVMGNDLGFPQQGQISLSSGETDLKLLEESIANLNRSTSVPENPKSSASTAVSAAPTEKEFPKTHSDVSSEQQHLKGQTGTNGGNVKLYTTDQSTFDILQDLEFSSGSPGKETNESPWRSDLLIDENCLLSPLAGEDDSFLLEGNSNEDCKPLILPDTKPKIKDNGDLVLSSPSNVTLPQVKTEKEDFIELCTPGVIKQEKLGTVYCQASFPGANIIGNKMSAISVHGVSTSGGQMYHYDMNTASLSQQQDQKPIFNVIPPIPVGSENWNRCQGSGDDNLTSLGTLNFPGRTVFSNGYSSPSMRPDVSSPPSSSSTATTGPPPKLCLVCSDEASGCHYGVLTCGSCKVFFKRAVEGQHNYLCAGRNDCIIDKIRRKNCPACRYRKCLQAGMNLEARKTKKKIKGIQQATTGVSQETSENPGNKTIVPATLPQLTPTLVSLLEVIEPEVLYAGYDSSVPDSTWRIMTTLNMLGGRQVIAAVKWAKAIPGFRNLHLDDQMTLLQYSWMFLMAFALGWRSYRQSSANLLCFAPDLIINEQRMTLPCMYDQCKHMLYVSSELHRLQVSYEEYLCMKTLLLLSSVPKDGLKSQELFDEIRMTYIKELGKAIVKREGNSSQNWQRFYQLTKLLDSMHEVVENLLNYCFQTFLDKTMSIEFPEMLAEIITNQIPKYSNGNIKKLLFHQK
In short: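 Cells were plated and rested 3-5 h at 37 C, compounds were added in titration and incubated 18 h, then CCF4 substrate was loaded for 2 h at RT before reading blue/green fluorescence. EC50 came from Hill-equation fitting.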

[15] = target: Glucocorticoid receptor (Homo sapiens) (UniProt P04150); assay: qHTS assay for small molecule antagonists of glucocorticoid receptor signaling (AID 588533; active means well fitted inhibition curve with a large enough effect in the signal ratio, with a control signal flat, not every such curve was filed as active; the % refers to the signal ratio)
In short: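 Antagonist-mode qHTS: compound titrations added to GRE-bla HeLa cells, then dexamethasone 2 nM final; 18 h, 37 C. CCF4 FRET fluorescence normalized to dexamethasone and DMSO; IC50 from Hill fit.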

[16] = target: Vitamin D3 receptor (Homo sapiens) (UniProt P11473); assay: qHTS assay for small molecule antagonists of vitamin D receptor signaling (AID 588541);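 further: receptor activated by calcitriol during compound treatment; series mostly up to about 77 µM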
Vitamin D3 receptor (Homo sapiens), sequence (P11473 whole entry, looked up): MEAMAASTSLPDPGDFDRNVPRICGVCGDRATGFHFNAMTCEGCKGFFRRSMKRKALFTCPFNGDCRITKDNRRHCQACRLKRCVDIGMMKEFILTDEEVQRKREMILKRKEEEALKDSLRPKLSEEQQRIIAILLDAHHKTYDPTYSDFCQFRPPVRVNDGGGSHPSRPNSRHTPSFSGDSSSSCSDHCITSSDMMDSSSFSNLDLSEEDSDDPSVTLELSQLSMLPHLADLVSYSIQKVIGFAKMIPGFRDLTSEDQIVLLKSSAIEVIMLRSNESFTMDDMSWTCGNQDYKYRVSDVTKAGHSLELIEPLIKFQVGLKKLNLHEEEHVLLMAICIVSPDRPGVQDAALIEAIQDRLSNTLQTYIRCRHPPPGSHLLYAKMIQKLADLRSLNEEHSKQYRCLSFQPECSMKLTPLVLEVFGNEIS
In short: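 VDR-UAS-bla HEK293T cells in 2% charcoal-stripped FBS were stimulated with 1-alpha,25-dihydroxyvitamin D3 (3 nM final) plus compound for 16 h at 37 C. The beta-lactamase CCF4 readout was normalized to 50 nM agonist and DMSO, and Hill fits gave IC50.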

[17] = target: Vitamin D3 receptor (Homo sapiens) (UniProt P11473); assay: qHTS assay for small molecule agonists of vitamin D receptor signaling (AID 588543)
In short: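 β-lactamase reporter, VDR-UAS-bla HEK293T, agonist mode. Cells plated 5 h at 37 °C, compound titration 16 h at 37 °C, CCF4 dye 2 h RT, ratio 460/530 nm. Hill fit → EC50, efficacy vs 50 nM 1α,25-(OH)2D3.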

Structure (SMILES)	Potency [1]	outcome [2]	outcome [3]	outcome [4]	max response [5]	outcome [6]	outcome [7]	outcome [8]	max response [9]	outcome [10]	outcome [11]	max response [12]	max response [13]	activation [14]	outcome [15]	outcome [16]	outcome [17]
Nc1ccc(S(=O)(=O)c2ccc(N)cc2)cc1	inactive	inactive	inactive	inactive	-19.4% and 10.1%	inactive	inactive	inactive	9.37%	inactive	inactive	-11.9%	-26.2% (inactive)	–	–	–	–
Cc1c(N(C)C)c(=O)n(-c2ccccc2)n1C	inactive	inactive	inactive	inactive	15.6%	inactive	–	–	-14.4% and -18.2%	inactive	inactive	-6.41% and -1.97%	-3.15% (inactive) and -4.34% (inactive)	1.22% (inactive) and -3.75% (inactive)	inactive	inactive	inactive
COC(=O)c1ccc(O)cc1	inactive	–	inactive	–	34.1%	inactive	inactive	inactive	3.58%	inactive	inactive	-19.3%	-10.5% (inactive)	15.6% (inactive)	inactive	inactive	inactive
